The sample as a whole holds a higher share of hits than the screen did.
VP16 counter – inhibits Gal4-VP16 luciferase reporter, ROR gamma counter-screen. Drosophila S2 Gal4-VP16 UAS-luciferase, luminescence, 20 h. Potency, µM (series often up to 53.6 µM), most hits filed as inhibitors. actives 3.5% (n = 310,000);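 further: Gal4-VP16 expression switched on by copper sulfate through the metallothionein promoter; nearly all actives have a fitted effect of over 50% in size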
RORgamma inh – blocks mouse ROR gamma transcriptional activity. Drosophila S2 Gal4-RORgamma UAS-luciferase reporter, 20 h. Potency, µM (highest dose often 53.6 µM), usual class: inhibitors. P51450. actives 5.4% (n = 310,000); further: nearly all actives have a fitted effect of over 60% in size
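Compounds are pin-transferred onto Drosophila Schneider cells expressing a copper-inducible Gal4–ROR gamma transactivation domain fusion. After 1 hr, copper sulfate is added to 700 uM final; luciferase is read 20 hr later.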
ERG-DNA inh – blocks human ERG Ets domain binding to DNA | P11308 | fluorescence polarization, His-ERG Ets domain / labelled DNA | Potency, µM (highest dose often 76.9 µM), most hits filed as inhibitors | actives 0.028% (n = 370,000); active means well fitted inhibition curve with a large enough effect in the polarisation, with a control signal flat; inconclusive means small, poorly fitted or top-dose-only effect, or effect the other way, or a change in a side signal; inactive means no such curve, though single readings can be large or run the other way; the % refers to the polarisation;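 further: polarization taken with two DNA probes labelled with fluorescein and Texas red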
Target sequence (P11308 whole entry, looked up, the tested form may be a part): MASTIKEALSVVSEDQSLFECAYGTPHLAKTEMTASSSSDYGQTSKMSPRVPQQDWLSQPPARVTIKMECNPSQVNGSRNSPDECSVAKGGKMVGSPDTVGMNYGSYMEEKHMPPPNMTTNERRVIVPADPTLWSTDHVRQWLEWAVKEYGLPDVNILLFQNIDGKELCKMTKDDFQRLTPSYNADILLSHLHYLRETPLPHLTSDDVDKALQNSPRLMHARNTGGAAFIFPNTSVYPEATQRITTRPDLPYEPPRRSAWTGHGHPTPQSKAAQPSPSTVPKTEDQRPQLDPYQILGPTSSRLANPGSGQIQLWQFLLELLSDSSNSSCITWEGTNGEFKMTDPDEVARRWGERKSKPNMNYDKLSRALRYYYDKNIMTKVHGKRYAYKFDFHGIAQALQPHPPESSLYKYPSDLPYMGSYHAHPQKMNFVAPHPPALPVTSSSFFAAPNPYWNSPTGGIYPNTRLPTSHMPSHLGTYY
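His-tagged ERG Ets domain (1 uM in the protein solution; 300mM KCl, 50mM Tris-HCl, 1mM EDTA, 1mM DTT, pH 7.5) received compound, then a probe mix of 5 nM fluorescein-DNA and 100nM Texas-615-DNA. Fluorescence polarization was read for both dyes.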
Giardia kill – kills Giardia lamblia. Giardia lamblia trophozoite viability. activity change, % at 7.66 µM, hits read low. actives 0.15% (n = 340,000). AID 540267; in the data active means activity change below about -80%; inconclusive means between about -30% and that limit;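 further: parasites exposed to compound for two days anaerobically before the ATP read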
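Anaerobic 48 hrs incubation at 37 deg C of 100 trophozoites/well with test compounds; ATPLite 1-Step luminescence, 15-30 min RT, reports cellular ATP as viability.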
a7 integrin act – activates integrin-mediated alleviation for muscular dystrophy; actives 0.064% (n = 350,000); alpha7betagal myoblasts, beta-gal FDG fluorescence, 48 h; Potency, µM (series often up to 38.3 µM), actives largely listed as activators; further: nearly all actives have a fitted effect of over 60% in size
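alpha7betagal+/- myoblasts (passage 13, 250/well) treated 48 h at 37C with compounds at 1:260 dilution of DMSO stock. Lysed, then beta-galactosidase activity read as FDG fluorescence (ex 480/em 540) after 30 min, with pre-read for autofluorescence.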
Large screens that a line does not name were inactive. Unless noted, the call rests on the fitted dose curve; in most records, active means well fitted curve in the direction sought with a large enough effect; inconclusive means small, poorly fitted or top-dose-only effect, or another doubt; inactive means no such curve, though single readings can be large; an effect the other way counts as inactive or inconclusive.

Cc1ccc(-n2c(=O)c3cccnc3n2CC(=O)NCc2ccc(Cl)cc2)cc1	none (no result: VP16 counter, RORgamma inh, Giardia kill, a7 integrin act)
O=Cc1cc(N=Nc2ccccc2Cl)ccc1O	RORgamma inh 11µM
COc1cc(NC(=O)CN(C)S(=O)(=O)c2ccc3c(c2)CC(C)N3C(C)=O)cc(OC)c1OC (centres undefined)	a7 integrin act 10µM
O=C(CCC1CCCCC1)NCCN1C2=NC[C@H](Cc3ccccc3)N2C[C@H]1Cc1ccc(O)cc1	VP16 counter inconclusive
CN(c1ccccc1)S(=O)(=O)c1ccc(Cl)c(C(=O)Nc2ccccc2N2CCOCC2)c1	none (no result: VP16 counter, RORgamma inh)
COc1ccc(-c2cc3ccccc3oc2=O)cc1NC(=O)c1ccc([N+](=O)[O-])o1	Giardia kill -94
COc1ccc(N2CCN(CC(=O)Nc3nnc(-c4ccccc4)s3)CC2)cc1	VP16 counter inconclusive, RORgamma inh 10µM
Cc1ccc(C)c(NC(=S)N2CCCCCC2)c1	VP16 counter inconclusive, RORgamma inh 13µM
Cc1cc(=O)n2[nH]c(-c3ccc(C(C)(C)C)cc3)cc2n1	VP16 counter 22µM, RORgamma inh inconclusive
CCC(C(=O)NC1CCCCC1)n1c(SCc2ccc(F)cc2)nc2ccncc21 (centres undefined)	RORgamma inh inconclusive
S=c1[nH]nc(-c2ccncc2)n1CC1CCCO1 (centres undefined)	none
COc1cc(NS(=O)(=O)c2ccc([N+](=O)[O-])cc2)c2ncccc2c1	VP16 counter 0.89µM, RORgamma inh 0.89µM (no result: ERG-DNA inh, Giardia kill, a7 integrin act)
C[C@@H]1CN([C@@H](C)CO)C(=O)c2cc(Br)cnc2O[C@@H]1CN(C)C(=O)CN(C)C	none (no result: VP16 counter, RORgamma inh, ERG-DNA inh, Giardia kill)
COc1cccc(Cn2c(=O)c(-c3cccc(C#N)c3)nc3cnc(Nc4ccccc4)nc32)c1	none (no result: ERG-DNA inh, Giardia kill, a7 integrin act)
S=C(NC1CCCCC1)N1CCOCCOCCN(C(=S)NC2CCCCC2)CCOCC1	VP16 counter inconclusive, RORgamma inh 11.2µM
O=[N+]([O-])c1ccc(/C=N/n2cnc3ccccc32)s1	VP16 counter inconclusive, Giardia kill inconclusive
C/C(=N\N=C(/N)SC1CC(=O)N(c2ccc(Cl)cc2)C1=O)c1cccs1 (centres undefined)	VP16 counter inconclusive, RORgamma inh 13µM
CCNc1nc(NCC)nc(-n2nc(C)cc2C)n1	VP16 counter 2.24µM, RORgamma inh 0.708µM, Giardia kill inconclusive (no result: ERG-DNA inh)
C(=Cc1cccnc1)c1ccncc1	none (no result: VP16 counter, RORgamma inh)
O=C(NC1=NCCS1)c1sc2ccccc2c1Cl	VP16 counter inconclusive, RORgamma inh inconclusive (no result: ERG-DNA inh)
NNC(=O)c1sc2cc(C(F)(F)F)cnc2c1-c1cccnc1	VP16 counter inconclusive, RORgamma inh 14.1µM
S=C1NC(c2ccccc2)=NCN1c1ccc(Cl)cc1	VP16 counter inconclusive, RORgamma inh 11.2µM
COc1ccc(-c2nnc(NC(=O)c3ccc(S(=O)(=O)N4COCC4(C)C)cc3)o2)cc1	VP16 counter 0.4µM, RORgamma inh 0.22µM
CC(=O)c1c(C)[nH]c(C(=O)OCC(=O)Nc2cc(Cl)ccc2[N+](=O)[O-])c1C	VP16 counter 16µM, RORgamma inh inconclusive, Giardia kill inconclusive
Cc1cc(C)c2sc(NC(=O)C3=COCCO3)nc2c1	VP16 counter 5.62µM, RORgamma inh 0.794µM
COC(=O)C1=C[C@@H](C(=O)OC)C2C3=C(C(=O)[C@@]2(C)NC(=O)c2ccccc2)[C@H](C)n2c(=O)n(-c4ccccc4)c(=O)n2[C@@H]3C1 (some centres undefined)	none (no result: ERG-DNA inh, a7 integrin act)
COc1ccc(C(c2c(C)[nH]n(C(N)=S)c2=O)C(C#N)C#N)cc1 (centres undefined)	VP16 counter 4.47µM, RORgamma inh 4.47µM
CC(C)c1ccc2[nH]c3c(c2c1)[C@@H]1CCN2C(=O)CCC[C@H](C3)[C@H]12	RORgamma inh inconclusive
CC1C/C(=C/c2ccccn2)C(=O)/C(=C/c2ccccn2)C1 (centres undefined)	VP16 counter 1.4µM, RORgamma inh 2.8µM
O=C(O)/C=C/c1cn(Cc2ccccc2)nc1-c1ccccc1	none
CCCOc1ccc(/C=N/Nc2cc(N3CCOCC3)ncn2)c(O)c1	VP16 counter 18µM, RORgamma inh inconclusive
OC(c1ccccc1)(c1ccccc1)C1CCN(C(=S)Nc2ccc(F)cc2)CC1	none (no result: VP16 counter, RORgamma inh)
Cc1ccc(C)c(NC(=S)N/N=C/C(C)c2ccccc2)c1 (centres undefined)	VP16 counter 7.1µM, RORgamma inh 0.56µM
COc1ccc(-c2cc(C(F)(F)F)nc(S(=O)(=O)CCCC(=O)Nc3cccc(O)c3)n2)cc1OC	VP16 counter 11.2µM, RORgamma inh 10µM
CN(CCOc1ccccc1)C(=O)c1ccc(F)c(S(=O)(=O)N2CCOCC2)c1	none (no result: VP16 counter, RORgamma inh)
Cc1cccc(CNc2nc(-c3ccccc3CN(C)C)nc3ccccc23)c1	VP16 counter inconclusive, RORgamma inh 22µM (no result: ERG-DNA inh, Giardia kill, a7 integrin act)
C/C=N\NC(=O)COc1cc(C)ccc1C	RORgamma inh 13µM
COc1ccc(-c2cc(=Nc3ccc(C(=O)O)cc3)c3cc(C)ccc3o2)cc1	VP16 counter inconclusive
CCCn1c(C2CCCN2c2nc(-c3ccc(C)cc3)cs2)nc2ccccc21 (centres undefined)	VP16 counter inconclusive, RORgamma inh 3.5µM
CCc1c(C)sc(NC(=S)N2CC(C)OC(C)C2)c1C(=O)OC (centres undefined)	RORgamma inh 7.08µM
CCCOc1cccc(C(=O)NC(=S)Nc2ccccc2)c1	VP16 counter inconclusive, RORgamma inh 8.9µM
COc1cc(OC)c2cc(C(=O)N/N=C/c3cccc(OC)c3O)[nH]c2c1	VP16 counter 4.5µM, RORgamma inh 2.2µM
CCC(=O)N1CCN(c2ccc(NC(=S)NC(=O)c3cccc([N+](=O)[O-])c3)cc2)CC1	VP16 counter inconclusive, RORgamma inh inconclusive
C=C1SC(Nc2c(C)cccc2C)=NC12CCCCC2	VP16 counter 2.24µM, RORgamma inh 3.98µM
COc1ccc(-c2ccc(SC)nn2)cc1	VP16 counter inconclusive, RORgamma inh 10µM, Giardia kill inconclusive
CC(=O)c1cc2ccc(O)cc2oc1=O	none
Cc1cccc(NC(=O)/C=C/c2cccs2)n1	VP16 counter 22.4µM, RORgamma inh inconclusive
COc1ccc(-c2coc3cc(OC)ccc3c2=O)cc1	none (no result: VP16 counter, RORgamma inh)
CC1CC=CC2C1C(=O)N(Cc1ccccc1)C2c1cccc([N+](=O)[O-])c1 (centres undefined)	RORgamma inh inconclusive, Giardia kill inconclusive (no result: ERG-DNA inh, a7 integrin act)
COc1ccc2[nH]c(-c3ccc(C)cc3)cc(=O)c2c1	VP16 counter 7.94µM, RORgamma inh 10µM, Giardia kill inconclusive
COc1ccc(-c2nc3c4ccccc4ccn3c2CN2CCCCC2)cc1	RORgamma inh 7.94µM
CCOC(=O)c1c(C)[nH]c(C)c1S(=O)(=O)NCC(=O)Nc1cccc(SC)c1	none (no result: VP16 counter, RORgamma inh, Giardia kill, a7 integrin act)
NC(=S)n1[nH]c(-c2ccc([N+](=O)[O-])cc2)c(N=Nc2ccccc2[N+](=O)[O-])c1=O	RORgamma inh inconclusive, a7 integrin act inconclusive
CCC[C@@H](CN[C@@H](CNC)[C@H](C)CC)NCC1CCC(C(C)(C)C)CC1 (some centres undefined)	VP16 counter inconclusive, RORgamma inh 11.2µM
COc1ccc(CCNC(=O)CN(c2cc(C)cc(C)c2)S(=O)(=O)c2c(C)noc2C)cc1OC	none
COc1ccc(C(=O)CC(=O)c2ccccc2)cc1	none (no result: VP16 counter, RORgamma inh)
Cc1cccc(-c2nn(-c3ccccc3)cc2C(=O)N(C)CC(=O)Nc2ccc(N3CCOCC3)cc2)c1	none (no result: VP16 counter, RORgamma inh)
N=C(N)SCc1cn(-c2ccccc2)nc1-c1ccc(Br)cc1	VP16 counter inconclusive, RORgamma inh 11µM
CCOC(=O)c1c(NC(=O)C2=C(C)NC(=S)NC2c2ccc(CC)cc2)sc(C)c1C (centres undefined)	VP16 counter 7.9µM, RORgamma inh 3.5µM (no result: ERG-DNA inh, Giardia kill, a7 integrin act)
O=S(=O)(c1ccc(NC2CCCCC2)cc1)N1CCOCC1	VP16 counter inconclusive
O=C(CN1CCN(c2ccccc2F)CC1)c1c[nH]c2ccc(F)cc12	none

Screening results: PubChem BioAssay, National Center for Advancing Translational Sciences (NCATS)
